Screen size: about 75,000 compounds; about 20 (0.03%) were called active. Calls come from the whole dose curve; as a rule, active = well fitted inhibition curve with a large enough effect; inconclusive = small, poorly fitted or top-dose-only effect; inactive = no such curve, though single readings can be large or run the other way. A selection follows.
target: Breast cancer type 1 susceptibility protein (Homo sapiens) (UniProt P38398); test: qHTS Assay for Inhibitors of BRCT-Phosphoprotein Interaction (Red Fluorophore); settings: BRCT-phosphopeptide binding, red fluorescence polarization; series mostly up to 76.9 µM; activity change, negative = inhibition: at the top concentration
Sequence (P38398 whole entry, looked up): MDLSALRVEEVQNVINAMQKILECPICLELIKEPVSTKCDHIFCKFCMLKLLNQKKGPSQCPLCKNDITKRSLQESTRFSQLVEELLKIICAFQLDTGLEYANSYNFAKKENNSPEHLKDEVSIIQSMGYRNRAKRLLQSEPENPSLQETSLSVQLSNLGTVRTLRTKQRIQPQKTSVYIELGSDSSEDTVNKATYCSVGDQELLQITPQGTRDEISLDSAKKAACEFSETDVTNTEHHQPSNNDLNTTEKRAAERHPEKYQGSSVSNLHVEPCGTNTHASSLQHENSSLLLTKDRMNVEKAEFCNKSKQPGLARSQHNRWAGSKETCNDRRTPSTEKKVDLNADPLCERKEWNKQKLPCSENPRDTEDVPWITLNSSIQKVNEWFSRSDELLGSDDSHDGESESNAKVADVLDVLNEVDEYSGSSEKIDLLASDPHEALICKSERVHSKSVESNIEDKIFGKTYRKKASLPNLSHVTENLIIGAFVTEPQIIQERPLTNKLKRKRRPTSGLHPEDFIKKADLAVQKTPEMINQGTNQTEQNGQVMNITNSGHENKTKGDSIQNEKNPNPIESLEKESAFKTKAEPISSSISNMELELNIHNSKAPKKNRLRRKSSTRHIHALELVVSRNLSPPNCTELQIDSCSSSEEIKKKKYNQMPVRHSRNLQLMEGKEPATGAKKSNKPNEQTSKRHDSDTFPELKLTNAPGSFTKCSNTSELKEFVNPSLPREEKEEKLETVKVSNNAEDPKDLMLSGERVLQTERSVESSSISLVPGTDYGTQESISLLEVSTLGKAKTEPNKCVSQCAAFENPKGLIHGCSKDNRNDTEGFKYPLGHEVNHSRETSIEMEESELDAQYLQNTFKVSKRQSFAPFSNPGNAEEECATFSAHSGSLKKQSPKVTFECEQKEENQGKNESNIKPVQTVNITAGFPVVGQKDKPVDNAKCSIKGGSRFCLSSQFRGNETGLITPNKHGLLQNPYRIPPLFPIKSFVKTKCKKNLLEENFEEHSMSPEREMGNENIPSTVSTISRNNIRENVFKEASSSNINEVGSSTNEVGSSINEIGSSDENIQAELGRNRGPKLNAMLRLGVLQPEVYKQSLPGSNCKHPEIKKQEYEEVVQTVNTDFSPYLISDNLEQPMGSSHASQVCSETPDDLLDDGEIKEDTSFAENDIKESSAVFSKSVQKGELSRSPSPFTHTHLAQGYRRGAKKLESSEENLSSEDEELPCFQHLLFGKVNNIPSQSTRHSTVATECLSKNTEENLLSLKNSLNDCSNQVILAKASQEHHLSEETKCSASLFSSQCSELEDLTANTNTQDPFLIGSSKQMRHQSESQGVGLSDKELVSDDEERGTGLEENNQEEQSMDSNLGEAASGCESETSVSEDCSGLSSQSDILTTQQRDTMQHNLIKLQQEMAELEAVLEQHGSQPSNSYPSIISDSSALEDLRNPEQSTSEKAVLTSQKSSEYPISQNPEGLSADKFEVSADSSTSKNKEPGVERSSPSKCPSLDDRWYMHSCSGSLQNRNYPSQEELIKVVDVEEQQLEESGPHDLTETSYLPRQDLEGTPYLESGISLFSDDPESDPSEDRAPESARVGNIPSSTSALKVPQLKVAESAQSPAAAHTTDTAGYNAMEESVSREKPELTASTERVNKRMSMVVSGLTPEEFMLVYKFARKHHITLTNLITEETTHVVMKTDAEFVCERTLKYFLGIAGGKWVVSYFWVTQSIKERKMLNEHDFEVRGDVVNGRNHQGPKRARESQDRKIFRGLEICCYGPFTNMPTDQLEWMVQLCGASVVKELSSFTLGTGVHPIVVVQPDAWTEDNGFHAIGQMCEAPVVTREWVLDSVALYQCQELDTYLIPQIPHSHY
Description: NIH Molecular Libraries Screening Centers Network [MLSCN]
NIH Chemical Genomics Center [NCGC]
PI Name: Natarajan, Amarnath; University of Texas
A complex of BRCT (C-terminal portion of BRCA1, MW ~35 kDa, His-tagged) and fluorescently labeled pBACH1 phosphorylated 10 aa peptide fragment of BACH1, a helicase implicated in DNA repair, is incubated with library members. Inhibitors of BRCT-pBACH1 binding are detected by a decrease in the fluorescence polarization (FP) of the fluorophore. In order to minimize the effect of fluorescence artifacts and to increase the overall robustness of the screen, the compound library members were incubated in separate reactions with rhodamine-labeled probe-protein complexes. Protein and labeled probes were supplied by Dr. Amarnath Natarajan, Department of Pharmacology and Toxicology, University of Texas Medical Branch Galveston, TX.
Assay Buffer: 16mM Na2HPO4, 4 mM NaH2PO4, 150 mM NaCl, 1 mM EDTA, 1 mM DTT, 0.02% NaN3, and 0.01% Tween 20 at pH 7.3.
Assay Controls: 100 nM TAMRA labeled decapeptide dispensed into columns 3 and 4 to generate negative control (full inhibition of
binding, -100 % activity). 100 nM labeled decapeptide/100 nM protein in columns 1, 2, 5 - 48. Titration of unlabeled decapeptide control (from 10 mM, then 1:2 dilution in duplicate) pin-transferred to column 2, rows 1 to 16. Column 1 is neutral.
Three uL of reagents were dispensed to 1536-well Greiner black solid-bottom plates. Compounds and controls (23 nL) were transferred via Kalypsys PinTool. The plates were incubated for 12 min at room temperature, and then read on ViewLux (Perkin-Elmer) High-throughput CCD imager using BODIPY for the rhodamine-labeled decapeptide probe polarization filter sets. During dispense, reagent bottles were kept submerged into 4 deg C water bath and all liquid lines were covered with aluminum foil to minimize probe and protein degradation. All screening operations were performed on a Kalypsys robotic system (Kalypsys, Inc., San Diego, CA) containing one RX-130 and two RX-90 anthropomorphic robotic arms. The timing and order of assay plates passing through the screening system were adjusted such that each compound library plate was assayed against the fluorescein- and rhodamine-labeled assay systems at immediately adjacent time points.
% is set by controls: 0 for no effect and ±100 for the full control effect.

Activity change, negative = inhibition, inactive:
CO/N=C\[C@@H](C)[C@H](OCc1ccccc1)C(C)C -2.08% [at 15.4 µM]
Cc1cccc(-c2cc(=O)c3cc(C)ccc3o2)c1 -3.67%
Cc1cnc(NC(=O)CSc2nnc(-c3ccc(Cl)cc3Cl)n2N)s1 1.12%
CCn1nnc(NC(=O)c2cc(Cl)c(OC)c(Cl)c2)n1 0.626%
O=C(CSc1nnc2scc(-c3ccc(F)cc3)n12)NCc1ccco1 -3.16%
O=C(CSc1nnc2ccccn12)c1ccccc1 -0.613%
CN(C)/C=N/c1cc(=O)n(C)c(=O)n1CC1CC1 0.302%
CCn1c(CSc2nncn2-c2ccc(OC)cc2)nc2cc(S(=O)(=O)N(C)C)ccc21 -0.0262%
Cc1ccc(C(=O)Nc2nnc(-c3ccncc3)s2)o1 -0.503%
CCCN(CCC)C(=O)C1c2ccccc2Oc2ccccc21 -2.75%
O=C(NCCc1ccco1)c1nn(Cc2ccccc2)c(=O)c2ccccc12 -1.11%
COC(=O)c1c(NC(=O)CSc2nncs2)sc2c1CCCCC2 -0.0838%
CCOC(=O)N1CCN(C(=O)c2nn(-c3ccc(C)cc3)c(=O)c3c2c2ccccc2n3C)CC1 0.678%
CCOC(=O)c1nnn(CC(=O)Nc2cccc(F)c2)c1C(=O)OCC -0.331%
CCC1=C(OC(=O)N(CC)CC)N2C(=O)OC(=NCC3CC3)[C@]2(C)[C@H]2C1=CC[C@H]1C(=O)N(CC(=O)OC)C(=O)[C@H]12 -1.92%
COc1ccc(C(=O)NCc2cn3ccccc3n2)cc1 0.842%
COc1cccc(-c2cc(NCCc3c[nH]c4ccc(OC)cc34)ncn2)c1 -0.197%
COCCNC(=O)CSc1nc2c(n1-c1ccccc1)CCCC2 0.0626%
COc1ccccc1N=C1SC(C)CN1C(=O)C1CCC1 (centres undefined) 1.07%
Cc1ccc2[nH]c3c(c2c1)CN(C(=O)CN1CCN(c2ccccc2)CC1)CC3 -1.58%
CC(NC(=O)c1cc(-c2ccccc2)on1)c1ccccc1 (centres undefined) -1.69%
O=S(=O)(c1cccs1)N1CCN(Cc2ccccc2)CC1 0.716%
CCCC(=O)Nc1nnc(CC(=O)OCC)s1 -0.653%
N#CC1=C(SCc2ccccc2)NC(=O)C(C#N)C12CCCC2 (centres undefined) 0.43%
Cc1cc(N(C)C)cc(C)[n+]1[O-] -0.606%
CC(C)(C)NC(=O)c1cc(NC(=O)c2ccco2)cc(NC(=O)c2ccco2)c1 0.733%
Cc1ccc2nc(NC(=O)C3CCN(S(=O)(=O)c4ccc5c(c4)oc(=O)n5C)CC3)sc2c1 0.323%
COC(=O)[C@@H]1C[C@@]2(O)[C@H](O)[C@H](O)[C@H](O)C[C@H]2N1Cc1ccc(C)s1 -0.918%
COC(=O)Nc1nc2ccc(Sc3ccccc3)cc2[nH]1

Source: PubChem BioAssay AID892 (National Center for Advancing Translational Sciences (NCATS), 2007)
